# Compound activity from PubChem BioAssay.
# hcDAF-12 act = H. contortus DAF-12 activation, primary screen | activation, % at 6.8 µM | HEK293 hcDAF-12 lit1-tk-luc reporter, luminescence; 0% DMSO, 100% Δ7-dafachronic acid | hit rate 1.4% among 370,000 | AID 652067;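 active = activation above the mean of all tested compounds plus 3 SD, cut at about 5.5% in these data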
# ssDAF-12 act = S. stercoralis DAF-12 activation, primary screen; activation, % at 6.8 µM; hit rate 1% among 370,000; HEK293 ssDAF-12/GRIP1 lit1-tk-luc reporter, luminescence; % of 3 µM dafachronic acid response;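 active = activation above the mean over all tested compounds plus 3 SD, cut at about 0.9% in these data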
# DAX1 inh-1 = inhibits human nuclear receptor DAX1; P51843; HEK293 Gal4-DAX1 luciferase reporter, luminescence; inhibition, % at 6.75 µM; hit rate 0.99% among 340,000; AID 504766;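 active = inhibition above the mean over all tested compounds plus 3 SD, cut at about 4.2% in these data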;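 also: inhibition shows as a rise in luminescence from relieved DAX1 repression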
# Target sequence (P51843 207-470 limits assumed): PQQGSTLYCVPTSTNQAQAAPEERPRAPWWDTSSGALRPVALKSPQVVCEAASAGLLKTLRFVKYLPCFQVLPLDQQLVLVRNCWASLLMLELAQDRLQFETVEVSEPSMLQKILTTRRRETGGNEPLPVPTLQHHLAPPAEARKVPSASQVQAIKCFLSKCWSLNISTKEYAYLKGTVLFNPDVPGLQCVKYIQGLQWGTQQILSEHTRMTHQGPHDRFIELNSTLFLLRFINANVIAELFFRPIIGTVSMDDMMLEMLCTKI
# hgDAF-12 ag = agonists of H. glycines DAF-12 nuclear receptor; HEK293 GAL4-hgDAF12 UAS-luciferase reporter, agonist luminescence; normalized to butyrate control; activation, % at 6.8 µM; hit rate 1.8% among 370,000; AID 687014;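 active = activation above a cutoff set at the mean of all screened compounds plus 3 SD, cut at about 10% in these data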
# DAX1 inh-2 = blocks DAX1 repression of SF-1 activated StAR promoter; inhibition, % at 6.8 µM; hit rate 1.1% among 370,000; HEK293T StAR-luciferase reporter, SF-1/DAX-1 repression relief;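 active = inhibition above the mean over all tested compounds plus 3 SD, cut at about 3.6% in these data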;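 also: higher inhibition means more luminescence from relief of DAX-1 repression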
# GAA850 FXN act = increases GAA850 frataxin promoter reporter activity; hit rate 0.56% among 360,000; HEK293 lucGAA850 FXN promoter luciferase reporter, 24 h; percent of 10 µM SAHA response; activation, % at 6 µM;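 active = activation above the average of all compounds screened plus 3 SD, cutoff fixed separately per campaign, cut at about 7.5% in these data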
# A number is an active result; – = inactive; · = no result shown. Rows were chosen to be rich in hits. Some 4.5% of all compounds tested hit in one or more screens of this group.
SMILES,hcDAF-12 act,ssDAF-12 act,DAX1 inh-1,hgDAF-12 ag,DAX1 inh-2,GAA850 FXN act
Cc1nc2ccc(OC(=O)c3ccccc3)cc2s1,–,–,–,–,–,–
O=c1oc2ccccc2cc1-c1nnc(NCc2ccco2)s1,–,–,–,12,3.9,–
O=C(O)Cc1sc(Nc2ccc(F)cc2)nc1-c1cccs1,–,–,–,15,–,–
Clc1ccccc1CNCC1CCCO1 (stereo unspecified),–,–,5.9,–,–,–
O=C1c2cccc3cccc(c23)C(=O)C1(O)O,5.8,–,–,–,–,–
O=C1C[C@@H](c2ccccc2)N=C2N(Cc3ccc4c(c3)OCO4)C/C(=C/c3ccccc3)N12,–,–,·,–,–,·
Cc1onc(C(=O)N2CCN(C(c3ccc(F)cc3)c3ccc(F)cc3)CC2)c1[N+](=O)[O-],–,–,·,–,·,·
Cc1ccnc(NC(=O)c2cc3ccccc3o2)c1,–,–,–,–,–,–
CN(C(=O)COC(=O)CSc1ccc([N+](=O)[O-])cc1)C1CCS(=O)(=O)C1 (stereo unspecified),–,1.5,–,–,–,–
COc1ccc(S(=O)(=O)N2N=C(c3ccc(NS(C)(=O)=O)cc3)CC2c2ccco2)cc1 (stereo unspecified),5.6,1.3,–,–,–,–
COc1ccccc1C(=O)NNC(=O)c1cccc(C)c1,–,1.1,–,–,–,–
CN(C(=O)c1c(Br)cnn1C)C12CC3CC(CC(C3)C1)C2,–,–,·,–,–,·
CC(C)C[C@H]1CNC(=O)C(=O)N1C[C@H](Cc1ccc(O)cc1)NC(=O)CC12CC3CC(CC(C3)C1)C2,–,–,·,–,–,·
CC(=O)Nc1ccc(S(=O)(=O)NCC(=O)OCC(=O)N2CCc3ccccc32)cc1,–,0.9,–,–,–,–
N#Cc1ccc(COc2cccc3cccnc23)cc1,–,–,–,–,–,–
Cc1cccc(-c2nnc(SCC(=O)c3ccc(F)cc3)n2C)c1,–,–,·,–,–,·
CCOC(=O)/C=C(\C)N1N=C(c2ccccc2)CC1c1ccccc1 (stereo unspecified),6.7,–,–,–,–,–
O=C(/C=C/c1ccc([N+](=O)[O-])cc1)OCc1cnc(-c2ccccc2)o1,–,–,6.1,–,–,–
O=C1C=C(N2CCOCC2)C2(CCCCC2)O1,–,–,5.2,–,–,–
CCCCN(C(=O)C1=COCCO1)c1c(N)n(CCCC)c(=O)[nH]c1=O,–,–,–,–,–,–
COc1ccc(O)c(-c2cc(-c3cccc(Br)c3)n[nH]2)c1,–,–,–,–,–,–
Clc1ccc(OCc2cn3ccccc3n2)c2ncccc12,–,–,–,–,–,–
COc1cc(/C=N/NS(=O)(=O)c2ccc(C)cc2)ccc1OCc1ccc(C(=O)O)cc1,–,–,–,13,–,–
O=S1(=O)c2ccc(N3CC[C@H](O)C3)cc2O[C@@H]2CCN1C2,–,–,·,–,–,·
COc1cccc2cc3c(nc12)C[C@@H]1CCCC(=O)N2CCC[C@@]12C3,–,–,·,–,·,·
SMILES,hcDAF-12 act,ssDAF-12 act,DAX1 inh-1,hgDAF-12 ag,DAX1 inh-2,GAA850 FXN act
COc1cccc(-c2nc(N3CC(C)CC(C)C3)c3ccccc3n2)c1O (stereo unspecified),5.9,–,–,–,–,–
COc1ccccc1N/C=C(\C#N)c1nc2ccccc2[nH]1,–,1.2,–,–,–,–
Cc1nc(SCC(=O)Nc2ccc(C)c(F)c2)c2oc3ccccc3c2n1,–,–,–,–,–,–
COc1cc(NC(=O)COC(=O)Cc2ccc(-c3ccccc3)cc2)cc(OC)c1,–,–,–,–,–,–
CCCC[C@@H](CCCc1ccc(F)cc1)CCC(=O)N(c1ccccc1)c1ccccc1,–,–,·,–,–,·
O=C(Cc1cccs1)N/N=C/c1ccccc1,–,–,·,–,–,–
CCN1CCN(C(=S)c2ccc(O)cc2)CC1,–,–,7.5,–,–,–
CC(C)(C)OC(=O)N1CCC(N[C@@H](Cc2c[nH]c3ccccc23)C(=O)NCCc2c[nH]c3ccccc23)(C(=O)NC2CCCCC2)CC1,–,–,·,–,·,·
CCC(C)C(=O)Nc1nc2ccc(OC)cc2s1 (stereo unspecified),–,–,·,–,–,–
CCOC(=O)c1ccc(NC(=O)CSc2nnc(Cc3cccs3)n2C)cc1,–,–,–,–,–,–
Cc1cnc(NC(=O)CN2C(=O)C3CC=CCC3C2=O)s1 (stereo unspecified),–,–,–,–,–,–
O=C(Cc1cccs1)N/N=C/C(Cl)=C/c1ccccc1,–,–,–,12,–,–
Cc1nc2c(-c3ccccc3)c(C)nn2c(N)c1-c1ccccc1,–,–,–,–,–,–
CCOC(=O)CC(=O)CSc1nc2ccc(C)cc2cc1C#N,–,0.9,6.7,11,3.8,–
c1ccc(-c2cc(-c3cc(-c4ccccc4)on3)no2)cc1,–,–,–,–,–,–
COC(=O)c1ccc(COc2ccc(/C=N/Nc3nc(C)cc(=O)[nH]3)cc2)cc1,–,–,5.8,–,–,–
Cc1ccccc1N(C)C(=O)CN1CCN(c2nc(-c3ccccc3)cs2)CC1,–,–,·,–,–,·
COc1ccc(C2CC(c3ccc(F)cc3)n3nc(NC(=O)c4ccco4)nc3N2)cc1 (stereo unspecified),–,–,4.8,–,–,–
COc1ccc(OC)c(C2c3[nH]c4ccccc4c3C[C@H]3C(=O)N(C4CC4)CC(=O)N23)c1 (stereo partly specified),5.8,–,–,–,–,–
CN1CCC(Oc2ccc(Sc3ccccc3)cc2)CC1,–,–,–,11,–,–
CC1(C)CC(=O)/C(=N/Nc2ccc(Cl)cc2)CO1,–,–,4.5,11,–,–
Cc1ccc(NC(=O)/C(C#N)=C(\N)C(Cl)(Cl)Cl)nc1,·,·,8.1,·,·,–
COc1cccc(CNC(=O)C2CCN(S(=O)(=O)c3ccc4c(c3)CCC(=O)N4)CC2)c1,–,–,5.0,–,–,–
CN=CC1=C(O)C(C(=O)OC)C(C)(C)CC1=O (stereo unspecified),–,–,4.3,–,–,–
Cc1ccc(-n2nc(CC#N)c(C#N)c2N)cc1Cl,–,1.3,–,–,–,–
SMILES,hcDAF-12 act,ssDAF-12 act,DAX1 inh-1,hgDAF-12 ag,DAX1 inh-2,GAA850 FXN act
COCCn1c(SCC(=O)Nc2ccc(C)cc2C)nc2c(oc3ccccc32)c1=O,–,0.9,–,–,–,–
Cc1ccc(C)c(NC(=O)[C@@H]2CCCN2S(=O)(=O)c2cccc3cccnc23)c1,–,–,·,–,·,·
S=C(Nc1ccccc1Cl)N1CCCCCC1,–,–,–,–,–,–
COc1ccc(-c2cc(-c3cc(OC)ccc3O)[nH]n2)cc1,–,–,–,13,–,–
COc1cc(C(=O)Nc2c(C(=O)O)[nH]c3ccc(C)cc23)cc(OC)c1OC,6.1,–,–,–,–,–
Cc1c(C(=O)N2CCCCCC2)c(S(=O)(=O)Nc2cccc(F)c2)c(C)n1C,–,–,–,–,–,–
CN(C)N1C(N)=C(C#N)C(c2cccs2)C2=C1CC(C)(C)CC2=O (stereo unspecified),–,2.0,·,–,–,–
